Data reported in PubChem BioAssay.
Values without a mark were called inactive. For some assays here: Measured potencies and affinities stand elsewhere. Active and inactive are the calls of the source. Unless noted, the rule behind the calls is not given here.

Legend:
[1] = antimalarial activity against Dd2 strain (AID 2302;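 active = growth inhibition above 50% at the single 2 µM test dose, taken to imply half-maximal potency below 2 µM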;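 note: 0% = DMSO untreated growth and 100% = chloroquine plus artemisinin killed control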); conditions: P. falciparum Dd2 in RBCs, LDH growth readout, 72 h; at 2 µM; stronger effect = higher value
[2] = HepG2 cytotoxicity, primary screen, cytotoxicity control for P. falciparum antimalarial project, cell-based, ATP luminescence (AID 2303;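 active = inhibition above 50%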;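 note: 0% = DMSO wells and 100% = digitonin-killed cells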); conditions: HepG2 viability, 24-48 h, at 10 µM, stronger effect = higher value
[3] = target: L-lactate dehydrogenase (Plasmodium falciparum (isolate CDC / Honduras)) (UniProt Q27743); assay: PfLDH activity inhibition – cell lysate, 3D7 strain, counter-screen for P. falciparum growth inhibition project (AID 2304);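 note: 0% = vehicle and 100% = reference inhibitor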; conditions: P. falciparum 3D7 crude extract, LDH APAD/NBT absorbance; at 2 µM; stronger effect = higher value
[4] = inhibition of 3D7 malaria parasite growth – strain 3D7 (AID 2306);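 note: 0% = DMSO wells and 100% = chloroquine plus artemisinin control wells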; conditions: P. falciparum 3D7 erythrocytic growth, LDH absorbance, 72 h; at 2 µM; stronger effect = higher value
[5] = target: Calcium-dependent protein kinase 1 (Plasmodium falciparum (isolate 3D7)) (UniProt P62344); assay: PfCDPK1 kinase inhibitors, biochemical, TCAMS library (AID 1159585; cut-off not given, nearly all actives have IC50 up to about 0.98 µM;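 note: inhibitors leave more ATP so luminescence rises with inhibition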); conditions: recombinant PfCDPK1, Kinase-Glo ATP depletion luminescence
[6] = target: Plasmodium falciparum protein kinase 6 (PK6, PF3D7_1337100) (UniProt Q8IDW1); assay: PfPK6 kinase inhibitors, biochemical, TCAMS library (AID 1159586); conditions: recombinant PfPK6, Kinase-Glo ATP depletion luminescence
[7] = target: Protein kinase 7 (PK7), Plasmodium falciparum 3D7 (PF3D7_0213400) (UniProt Q7YTF7); assay: inhibition of Plasmodium PK7 catalytic activity – biochemical, TCAMS antimalarial set, Kinase-Glo luminescence (AID 1159587); conditions: recombinant PfPK7, Kinase-Glo ATP depletion luminescence
[8] = target: Calcium-dependent protein kinase 4 (Plasmodium falciparum (isolate 3D7)) (UniProt Q8IBS5); assay: PfCDPK4 kinase inhibitors, biochemical, TCAMS library (AID 1159588; cut-off not given, nearly all actives have IC50 up to about 0.91 µM); conditions: recombinant PfCDPK4, Kinase-Glo ATP depletion luminescence
Calcium-dependent protein kinase 4 (Plasmodium falciparum (isolate 3D7)), sequence (Q8IBS5 whole entry, looked up): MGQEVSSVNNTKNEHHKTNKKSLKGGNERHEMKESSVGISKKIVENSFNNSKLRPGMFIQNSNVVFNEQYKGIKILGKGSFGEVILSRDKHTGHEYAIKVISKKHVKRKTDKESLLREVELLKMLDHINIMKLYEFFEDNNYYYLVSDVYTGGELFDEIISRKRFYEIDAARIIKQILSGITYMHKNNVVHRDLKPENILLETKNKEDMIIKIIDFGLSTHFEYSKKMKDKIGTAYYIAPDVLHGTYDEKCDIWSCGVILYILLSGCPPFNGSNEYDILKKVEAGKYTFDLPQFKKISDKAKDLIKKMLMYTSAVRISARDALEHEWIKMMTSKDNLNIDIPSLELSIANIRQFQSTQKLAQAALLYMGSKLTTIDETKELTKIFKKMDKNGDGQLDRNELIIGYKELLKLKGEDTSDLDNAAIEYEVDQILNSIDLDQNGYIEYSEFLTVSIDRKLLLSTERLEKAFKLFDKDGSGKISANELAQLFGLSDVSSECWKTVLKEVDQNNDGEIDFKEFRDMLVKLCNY

L-lactate dehydrogenase (Plasmodium falciparum (isolate CDC / Honduras)), sequence (Q27743 whole entry, looked up): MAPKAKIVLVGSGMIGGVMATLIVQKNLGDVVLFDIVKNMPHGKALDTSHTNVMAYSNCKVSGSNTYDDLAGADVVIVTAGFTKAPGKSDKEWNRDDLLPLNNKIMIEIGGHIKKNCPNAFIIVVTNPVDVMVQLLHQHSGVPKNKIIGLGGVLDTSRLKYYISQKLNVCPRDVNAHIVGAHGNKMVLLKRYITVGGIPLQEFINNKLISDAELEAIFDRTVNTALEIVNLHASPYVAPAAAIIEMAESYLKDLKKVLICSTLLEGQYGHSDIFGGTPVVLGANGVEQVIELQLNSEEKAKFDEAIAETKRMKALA
Calcium-dependent protein kinase 1 (Plasmodium falciparum (isolate 3D7)), sequence (P62344 whole entry, looked up): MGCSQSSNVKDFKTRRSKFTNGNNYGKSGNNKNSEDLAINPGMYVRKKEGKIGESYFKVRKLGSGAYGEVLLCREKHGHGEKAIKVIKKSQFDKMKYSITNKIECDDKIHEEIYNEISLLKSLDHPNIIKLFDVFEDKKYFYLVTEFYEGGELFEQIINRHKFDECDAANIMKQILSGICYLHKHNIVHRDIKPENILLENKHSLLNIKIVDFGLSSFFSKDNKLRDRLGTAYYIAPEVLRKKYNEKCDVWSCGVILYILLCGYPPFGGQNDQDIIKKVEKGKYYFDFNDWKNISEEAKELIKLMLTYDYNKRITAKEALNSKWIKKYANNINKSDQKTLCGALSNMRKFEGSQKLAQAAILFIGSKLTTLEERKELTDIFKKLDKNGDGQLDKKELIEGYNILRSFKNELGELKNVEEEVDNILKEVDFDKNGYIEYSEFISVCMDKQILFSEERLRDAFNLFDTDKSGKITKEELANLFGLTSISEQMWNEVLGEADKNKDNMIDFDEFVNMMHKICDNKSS
Plasmodium falciparum protein kinase 6 (PK6, PF3D7_1337100), sequence (Q8IDW1 1-305): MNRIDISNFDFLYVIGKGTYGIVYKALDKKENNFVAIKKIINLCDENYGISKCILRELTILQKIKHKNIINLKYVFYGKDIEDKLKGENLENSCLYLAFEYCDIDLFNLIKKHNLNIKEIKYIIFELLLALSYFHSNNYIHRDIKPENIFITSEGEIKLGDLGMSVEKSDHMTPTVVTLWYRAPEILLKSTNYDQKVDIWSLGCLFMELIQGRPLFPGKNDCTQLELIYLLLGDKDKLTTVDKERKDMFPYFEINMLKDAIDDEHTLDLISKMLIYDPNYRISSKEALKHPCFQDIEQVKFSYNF
Protein kinase 7 (PK7), Plasmodium falciparum 3D7 (PF3D7_0213400), sequence (Q7YTF7 1-343): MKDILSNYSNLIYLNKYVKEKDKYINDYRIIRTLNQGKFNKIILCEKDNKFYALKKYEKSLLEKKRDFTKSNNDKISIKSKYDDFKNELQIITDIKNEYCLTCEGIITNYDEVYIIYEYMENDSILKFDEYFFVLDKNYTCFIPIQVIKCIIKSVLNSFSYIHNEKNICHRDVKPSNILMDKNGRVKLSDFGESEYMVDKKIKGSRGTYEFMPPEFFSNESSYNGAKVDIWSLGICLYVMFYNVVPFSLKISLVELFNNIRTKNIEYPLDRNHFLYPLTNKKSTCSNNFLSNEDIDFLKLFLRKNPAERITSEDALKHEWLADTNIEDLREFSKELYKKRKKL

SMILES | growth inhibition [1] | inhibition [2] | inhibition [3] | growth inhibition [4] | outcome [5] | outcome [6] | outcome [7] | outcome [8]
CC(C)(C)c1ccccc1OC(=O)c1ccccc1 | 2% | -4% | 0% | 95% (active) | inactive | inactive | inactive | inactive
CN(C)Cc1ccc(CN2CCN(CCOc3ccc(-c4ccc(Cl)cc4)cc3)CC2)o1 | 21% | 75% (active) | -1% | 90% (active) | inactive | inactive | inactive | inactive
COc1ccc2nc(-c3ccccc3)cc(NCCCNc3cc(-c4ccccc4)nc4ccc(OC)cc34)c2c1 | 99% (active) | 100% (active) | 9% | 99% (active) | inactive | inactive | inactive | inactive
CCCCCc1ccc(N2C(N)=NC(N)=NC2(C)C)cc1 | 1% | 59% (active) | -6% | 95% (active) | inactive | inactive | inactive | inactive
O=c1c2ccc(F)cc2sn1-c1ccc(Cl)cc1 | 11% | 8% | -2% | 98% (active) | inactive | inactive | inactive | inactive
O=C(Nc1ccccc1F)N(CCCn1ccnc1)Cc1csc(-c2ccc(CNCc3ccccc3)cc2)n1 | 26% | 24% | 2% | 93% (active) | inactive | inactive | inactive | inactive
Cc1ccoc1C(=O)Nc1ccc(-c2cccc(-c3nc4c(C)cccc4[nH]3)c2)cc1 | 69% (active) | 15% | -4% | 95% (active) | inactive | inactive | inactive | inactive
Clc1ccc(Nc2nc3nonc3nc2Nc2ccc(Cl)c(Cl)c2)cc1 | 92% (active) | 75% (active) | 0% | 99% (active) | inactive | inactive | inactive | inactive
NC1CCN(Cc2cccc(-c3ccc(-c4nc5ccccc5[nH]4)s3)c2)C1 (stereo not given) | 62% (active) | 36% | -1% | 100% (active) | inactive | inactive | inactive | inactive
Cc1ccc(CCNCC(O)c2cccc(C(F)(F)F)c2)cc1 (stereo not given) | 83% (active) | -3% | 0% | 94% (active) | inactive | inactive | inactive | inactive
COc1cc(C)c(C(O)CNC(C)CCc2ccccc2)cc1C (stereo not given) | 98% (active) | 1% | -2% | 98% (active) | inactive | inactive | inactive | inactive
CCC(C)CN1CCN(c2cc(NC(=O)c3cccs3)ccn2)C(C)C1 (stereo not given) | 72% (active) | 5% | 0% | 88% (active) | inactive | inactive | inactive | inactive
Cc1cccn2c(=O)c3cc(C(=O)NC(C)c4ccccc4)c(=N)n(CCc4ccccc4)c3nc12 (stereo not given) | 82% (active) | 5% | -3% | 101% (active) | inactive | inactive | inactive | inactive
CCCCC(=O)Nc1cc(=O)[nH]c2nc(-c3ccc(Cl)cc3)nn12 | 77% (active) | 1% | 0% | 89% (active) | inactive | inactive | inactive | inactive
CC(C)CCCC(C)(C)NC[C@@H](O)[C@H](Cc1ccccc1)NC(=O)c1cc(NC(C)C)cc(N2CCCCS2(=O)=O)c1F | 99% (active) | 11% | -3% | 98% (active) | inactive | inactive | inactive | inactive
Cc1ccc(Oc2ncccc2C(=O)Nc2cccc3cccnc23)c(C)c1 | 76% (active) | -13% | 0% | 99% (active) | inactive | inactive | inactive | inactive
CC(C)CNCc1cccc(-c2cccc(CN(CCN(C)C)C(=O)NCCc3ccccc3)c2)c1 | 83% (active) | 84% (active) | -4% | 99% (active) | inactive | inactive | inactive | inactive
O=C(/C=C/c1ccc(Cl)c(Cl)c1)NCCCCCN1CCC(NC(=O)Nc2ccc(Br)cc2)CC1 | 7% | 36% | -3% | 101% (active) | inactive | inactive | inactive | inactive
CCN(CC)CCNC(=O)c1ccc(NC(=O)c2cn(-c3ccccc3)nc2-c2cccs2)cc1 | 94% (active) | 30% | -1% | 103% (active) | inactive | inactive | inactive | inactive
CC(Nc1nncc(-c2cccc(F)c2)n1)c1ccc(F)cc1 (stereo not given) | 89% (active) | 4% | 0% | 95% (active) | inactive | inactive | inactive | inactive

SMILES | growth inhibition [1] | inhibition [2] | inhibition [3] | growth inhibition [4] | outcome [5] | outcome [6] | outcome [7] | outcome [8]
S=C(NN=Cc1ccccn1)Nc1ccc(Cl)c(Cl)c1 | 85% (active) | 40% | 5% | 98% (active) | inactive | inactive | inactive | inactive
CN(Cc1cccc(F)c1)C1CCN(c2cc(NC(=O)c3ccc(F)cc3)ccn2)CC1 | 36% | -3% | 3% | 95% (active) | inactive | inactive | inactive | inactive
COc1ccc(-c2cccc(NC(=O)c3cccc(C#N)c3)c2)cc1CN(C)CCN(C)C | 21% | -5% | 3% | 99% (active) | inactive | inactive | inactive | inactive
N#CCCN1CCN(Cc2ccc(-c3cccc(-c4nc5ccc(F)cc5[nH]4)c3)cc2)CC1 | 17% | 16% | 0% | 91% (active) | inactive | inactive | inactive | inactive
COC(=O)c1cccc(NC(=O)NC2CCN(c3ccnc(Nc4ccc(OC)cc4)n3)C2)c1 (stereo not given) | 65% (active) | 1% | -3% | 99% (active) | inactive | inactive | inactive | inactive
O=S(=O)(NCCN1CCCC1)c1ccc(-c2cccc(CNC3Cc4ccccc4C3)c2)cc1 | 57% (active) | 55% (active) | -6% | 99% (active) | inactive | inactive | inactive | inactive
O=C(Nc1cccc(-c2nn3ccccc3c2-c2ccnc(Nc3cccc(F)c3)n2)c1)c1c(F)ccc(F)c1Cl | 38% | 41% | 5% | 93% (active) | inactive | inactive | inactive | inactive
c1ccc(CCNCc2ccc(-c3ccc(CNC4CCN(Cc5ccccc5)CC4)cc3)nc2)cc1 | 99% (active) | 34% | -1% | 101% (active) | inactive | inactive | inactive | inactive
CCCN(CCC)CC(O)COc1ccccc1C(=O)Nc1ccccc1 (stereo not given) | 95% (active) | 6% | -2% | 92% (active) | inactive | inactive | inactive | inactive
CC1(C)N=C(N)N=C(N)N1c1ccc(Br)cc1 | 4% | 52% (active) | 0% | 94% (active) | inactive | inactive | inactive | inactive
O=C(Nc1ccc(F)c(Cl)c1)NC1CCN(c2ccnc3cc(Cl)ccc23)C1 (stereo not given) | 74% (active) | 37% | -3% | 101% (active) | inactive | inactive | inactive | inactive
CN(C)CC(=O)Nc1ccc(-c2ccc3ccnc(N)c3c2)cc1 | 99% (active) | 69% (active) | 2% | 101% (active) | inactive | inactive | inactive | inactive
Cc1nc(N/C=C/c2ccc(O)cc2)cc(N2CCCC2)n1 | 54% (active) | -11% | -2% | 93% (active) | inactive | inactive | inactive | inactive
Cc1cccc2[nH]c(-c3cccc(-c4cccc(CNC(C)C)c4)c3)nc12 | 98% (active) | 29% | -4% | 102% (active) | inactive | inactive | inactive | inactive
CC(C)(C)c1ccc(CN2CCC(CNC(=O)c3cc(-c4cccc(F)c4)cs3)C2)cc1 (stereo not given) | 55% (active) | 32% | 3% | 100% (active) | inactive | inactive | inactive | inactive
CC(C)(C)c1ccc(CN2CCC(CNC(=O)c3cc(-c4cccc(Cl)c4)cs3)C2)cc1 (stereo not given) | 83% (active) | 44% | 1% | 101% (active) | inactive | inactive | inactive | inactive
COc1ccc2nccc([C@@H](O)CN3CCC(NC(=O)/C(=C/c4ccccc4)c4ccc(-c5ccccc5)cc4)CC3)c2c1 | 38% | 4% | 0% | 94% (active) | inactive | inactive | inactive | inactive
Nc1nc2ccc(CN(C=O)c3ccc(C(=O)N[C@@H](CCC(=O)O)C(=O)O)cc3)cc2c(=O)[nH]1 | 94% (active) | -5% | 2% | 93% (active) | inactive | inactive | inactive | inactive
Cn1c2c(c3ccccc31)CN(CCC1(c3ccc(Cl)c(Cl)c3)CN(C(=O)c3ccccc3)CCO1)CC2 (stereo not given) | 88% (active) | 10% | 3% | 97% (active) | inactive | inactive | inactive | inactive
CC1(C)N=C(N)N=C(N)N1OCCCOc1cccc(C(=O)O)c1 | 96% (active) | 73% (active) | -6% | 94% (active) | inactive | inactive | inactive | inactive
